LASV entry inh – blocks Lassa virus binding to or entry into cells. Lassa virus pseudotype entry inhibition, cell reporter. Potency, µM (top dose mostly 37.9 µM), hits mostly inhibitors. 300,000 compounds, 1.2% hits. AID 540256; calls by dose curve; tested in HEK293 cells; also: nearly all actives have a fitted effect of over 50% in size
Shiga toxin inh – inhibitors of Shiga toxin in Vero cells | Vero cells, Shiga toxin protein synthesis inhibition reporter | inhibition, % at 38.7 µM | 290,000 compounds, 9.2% hits; in the data active = inhibition mostly above about 28%, no sharp cut-off; inactive = mostly below about 43%
FMDV inh – foot and mouth disease virus antiviral activity; AID 1159524; Potency, µM (top dose mostly 57.9 µM), most hits filed as inhibitors; FMDV antiviral cell-based qHTS; 410,000 compounds, 1.2% hits; calls by dose curve; tested in HEK293T cells; also: read-out not given here; nearly all actives have a fitted effect of over 45% in size
MARV entry inh – Marburg virus entry inhibition. Marburg virus pseudotyped entry inhibition, cell reporter. Potency, µM (doses to about 37.8 µM), actives largely listed as inhibitors. 300,000 compounds, 1.8% hits; calls by dose curve; tested in HEK293 cells
CHX counter – counter-screen hit for Shiga toxin inhibitors, cycloheximide; 300,000 compounds, 12% hits; cell reporter, cycloheximide protein synthesis inhibition counterscreen; max response, %; in the data active = max response mostly above about 13%, no sharp cut-off; inactive = mostly below about 14%; also: read at 38.3 µM for the half of the compounds with a filed dose
HCV inhibitor – inhibitors of hepatitis C virus infection; Huh7.5.1 HCVcc-Cre infection, luciferase reporter, 44 h; Potency, µM (doses to about 41.8 µM), most hits filed as inhibitors; 340,000 compounds, 3.4% hits; active = well fitted inhibition curve with a large enough effect; inconclusive = small, poorly fitted or top-dose-only effect, or another doubt; inactive = no such curve, though single readings can be large or run the other way
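Infectious HCVcc-Cre (~0.5 moi) was added to cells just after compound, with cells seeded 4 h earlier at 1,000 per well. Luciferase activity after 44 h culture reported infection; substrate was incubated 15 min at room temperature before reading.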
Each line names hits and unclear results; the compound was inactive in the other large screens. Most compounds without a hit are left out; they make up all but 13% or so of the library.

COc1ccc(NC(=O)c2cccc3c(-c4ccc(O)c(OC)c4)coc23)cc1	none (no result: LASV entry inh, Shiga toxin inh, MARV entry inh, CHX counter, HCV inhibitor)
COc1cc(/C=N/N(C)C)cc(Br)c1O	none
COc1cc(C(=O)Nc2ccc(S(=O)(=O)N3CCc4ccccc43)cc2)cc(OC)c1OC	MARV entry inh 11.6µM, HCV inhibitor 14.1µM
Cc1ccc(S(=O)(=O)NC(=O)NCCc2ccccc2)cc1	CHX counter 15
COc1ccc(C=C(c2nc3ccccc3s2)c2nc3ccccc3s2)cc1O	LASV entry inh inconclusive, Shiga toxin inh active, MARV entry inh inconclusive, CHX counter 89.0, HCV inhibitor inconclusive
COc1ccc(NC(=O)C2CC(c3ccc(OC)c(OC)c3)=NO2)cc1OC (stereo unspecified)	HCV inhibitor inconclusive
O=[N+]([O-])c1ccc2c(c1N1CCCCC1)=NC1(CCCCC1)[N+]=2[O-]	none
O=C(Nc1cccc(-c2ccc(N3CCOCC3)nn2)c1)c1ccc([N+](=O)[O-])cc1	MARV entry inh inconclusive, HCV inhibitor inconclusive (no result: Shiga toxin inh, CHX counter)
O=C(N/N=C/c1c(F)cccc1Cl)c1cc(C2CC2)[nH]n1	Shiga toxin inh 77, CHX counter 30 (no result: LASV entry inh, MARV entry inh)
O=C(N/N=C\c1c(O)ccc2ccccc12)c1cncc(Br)c1	LASV entry inh inconclusive, MARV entry inh inconclusive, HCV inhibitor inconclusive
CCOc1ccc2nc(SCC(=O)c3ccc(Cl)s3)sc2c1	HCV inhibitor inconclusive
NS(=O)(=O)c1ccc(-c2ccc(C=C3C(=O)c4ccccc4C3=O)o2)cc1	none (no result: LASV entry inh, MARV entry inh)
CN(C)C(=O)c1c(NC(=O)c2ccccc2)sc2c1CCC2	HCV inhibitor inconclusive
O=C(CSc1nnnn1C1CC2CCC1C2)Nc1ccnc2ccccc12 (stereo unspecified)	LASV entry inh inconclusive, FMDV inh 40µM, MARV entry inh inconclusive
COc1ccccc1OCc1ccc(C(=O)c2ccccc2)cc1	MARV entry inh inconclusive, CHX counter 23.2 (no result: Shiga toxin inh)
O=C(NCc1ccncc1)C(=O)NCC1OCCCN1S(=O)(=O)c1ccc(F)cc1 (stereo unspecified)	MARV entry inh inconclusive (no result: HCV inhibitor)
O=C1CN(C(=O)Cn2ncc(Cl)c(Cl)c2=O)c2ccccc2N1	LASV entry inh inconclusive, FMDV inh inconclusive, MARV entry inh inconclusive, HCV inhibitor 5.62µM
COc1cccc(C(=O)N2N=C(c3ccccn3)CC2(O)C(F)(F)F)c1 (stereo unspecified)	HCV inhibitor inconclusive (no result: LASV entry inh, MARV entry inh)
COc1ccc(C(=O)C2CCCN(C(=O)c3ccoc3C)C2)cc1F (stereo unspecified)	HCV inhibitor inconclusive
COC(=O)C1=C(C)NC(=O)/C1=C\c1ccc2c(c1)OCO2	CHX counter 34
O=C(/C=N/O)Nc1cccnc1	MARV entry inh inconclusive
Cc1ccc(C)c(N(C)C(=O)CCS(=O)(=O)c2cccc3nonc23)c1	none
Cn1c(C(=O)O)c(CC(=O)N2CCN(Cc3ccccc3)CC2)c2ccccc21	none
Cc1ccccc1NC(=S)NC(=O)c1cncc(Br)c1	LASV entry inh inconclusive, MARV entry inh inconclusive
OC(COc1ccccc1)CN1CCN(C(c2ccccc2)c2ccccc2)CC1 (stereo unspecified)	HCV inhibitor 7.94µM (no result: LASV entry inh, MARV entry inh)
C/C(Cn1nc([N+](=O)[O-])cc1C)=N\NC(=O)COc1ccccc1[N+](=O)[O-]	Shiga toxin inh active, CHX counter 24.9
CN(C)S(=O)(=O)c1ccc(C(=O)NCCc2ccco2)cc1	Shiga toxin inh 63.3, CHX counter 24.7
C=CCN(CC=C)CC(O)Cn1c2ccccc2c2ccccc21 (stereo unspecified)	LASV entry inh inconclusive, MARV entry inh 8.2µM (no result: FMDV inh)
CCOC(=O)C1CCCN(CCC(=O)Nc2cccc(C)c2)C1 (stereo unspecified)	Shiga toxin inh 82, CHX counter 49
Cc1ccc(-n2c(=O)c3c(C)c(C)sc3n(CC(=O)c3ccc(Cl)cc3)c2=O)cc1C	MARV entry inh inconclusive (no result: Shiga toxin inh, CHX counter, HCV inhibitor)
CC1CCc2sc3ncnc(N4CCOCC4)c3c2C1 (stereo unspecified)	FMDV inh inconclusive, HCV inhibitor 10µM
CC1CCN(C(=O)CSc2nc3cccnc3n2C)CC1	none
CCOc1ccc(-n2c(SCc3nc(-c4ccccc4C)no3)nnc2-c2ccccc2)cc1	none (no result: Shiga toxin inh, CHX counter, HCV inhibitor)
Cc1ccc(-c2nnc3sc(CCc4ccccc4)nn23)cc1	Shiga toxin inh 47.5, CHX counter 18.7 (no result: FMDV inh)
CN(C)S(=O)(=O)c1cccc(C(=O)NCCc2ccccc2)c1	LASV entry inh inconclusive, Shiga toxin inh 72.1, FMDV inh inconclusive, MARV entry inh inconclusive, CHX counter 48.3

Compound activity as filed in PubChem.
